Screening data: PubChem, several laboratories
CSC inhib = cancer stem cell viability inhibitors, primary screen, luminescence | cancer stem cell-like cells viability | inhibition, % at 7.5 µM | actives 1.1% (n = 300,000) | AID 2717, 2010; in the data active = inhibition above about 75%; tested in HMLE shEcad cells
aSyn UTR inh = MLPCN primary screen, SNCA 5' untranslated region; actives 0.82% (n = 300,000); AID 1813, 2009; inhibition, % (tested at 7.5 µM); alpha-synuclein 5'UTR reporter, inhibitor activity; in the data active = inhibition above about 60%;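 also: H4 neuroglioblastoma cells stably carrying SNCA 5'UTR luciferase fusion; 0% = DMSO wells and 100% = positive control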
A1 inh = caspase 3/7 activation in MEF A1-2A-BIM cells, primary screen, A1 inhibitor project, cell-based, luminescence, HTS; Caspase-Glo 3/7 luminescence, 3 h; percent of clofoctol response, vehicle zero; caspase activation, % (no concentration beside the values); actives 0.066% (n = 330,000); AID 2462, 2010;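 active = over half of replicate activation scores above 10%, or exactly half above 10 with the replicate mean above 10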
Beta cell apopt = inhibitors of cytokine-induced beta cell apoptosis, primary screen, luminescence | protection from apoptosis, % (concentration not given with the values) | INS-1E cytokine-induced death, ATP luminescence, 48 h; percent of positive-control rescue, neutral wells zero | actives 0.8% (n = 300,000);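 active = Every replicate reaches about 75%, or at least half do and their mean reaches it too, limit read from the data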;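 also: 0% = cytokine-treated negative control wells and 100% = positive control rescue; higher means more ATP so stronger rescue from cytokine killing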
Mdm2-MdmX inh = inhibitors of human Mdm2-MdmX association, primary screen, cell-based, luminescence, split luciferase, SaOS-2, uHTS. Protein Mdm4 (Homo sapiens) + E3 ubiquitin-protein ligase Mdm2 (Homo sapiens), …. SaOS-2 split-luciferase Mdm2/MdmX complementation. inhibition, % at 8 µM. actives 3% (n = 330,000);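 active = inhibition of at least 50% at 8 µM in the primary screen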
Target sequence (O15151 whole entry, looked up): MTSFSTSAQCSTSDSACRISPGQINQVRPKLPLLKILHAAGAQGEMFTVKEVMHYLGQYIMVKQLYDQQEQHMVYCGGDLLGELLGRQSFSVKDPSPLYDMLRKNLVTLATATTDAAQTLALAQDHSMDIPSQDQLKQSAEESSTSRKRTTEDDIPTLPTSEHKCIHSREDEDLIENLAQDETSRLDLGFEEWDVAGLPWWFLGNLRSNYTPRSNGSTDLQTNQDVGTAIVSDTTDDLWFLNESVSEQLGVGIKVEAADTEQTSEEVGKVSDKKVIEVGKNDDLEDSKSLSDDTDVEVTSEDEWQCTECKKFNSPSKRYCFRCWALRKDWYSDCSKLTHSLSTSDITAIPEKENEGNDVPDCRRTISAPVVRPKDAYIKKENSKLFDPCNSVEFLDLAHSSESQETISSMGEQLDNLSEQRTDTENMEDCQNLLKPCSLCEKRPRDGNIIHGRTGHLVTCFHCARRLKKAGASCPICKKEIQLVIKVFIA
Target sequence (Q00987 whole entry, looked up): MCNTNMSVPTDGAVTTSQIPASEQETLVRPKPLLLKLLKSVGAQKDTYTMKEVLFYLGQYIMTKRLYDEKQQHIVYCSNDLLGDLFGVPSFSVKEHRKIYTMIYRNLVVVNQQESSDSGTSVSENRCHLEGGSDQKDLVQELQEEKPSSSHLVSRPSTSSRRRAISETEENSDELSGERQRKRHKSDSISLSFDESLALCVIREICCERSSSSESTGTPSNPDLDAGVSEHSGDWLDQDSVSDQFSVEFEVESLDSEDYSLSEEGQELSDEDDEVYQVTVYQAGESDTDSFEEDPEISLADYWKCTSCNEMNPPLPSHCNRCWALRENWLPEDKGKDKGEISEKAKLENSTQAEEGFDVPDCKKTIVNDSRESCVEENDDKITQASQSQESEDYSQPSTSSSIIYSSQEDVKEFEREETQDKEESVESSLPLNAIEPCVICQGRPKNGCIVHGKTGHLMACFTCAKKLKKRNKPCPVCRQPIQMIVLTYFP
Mdm2-MdmX conf = Mdm2-MdmX complex disruptors, retested hits, confirmation, luminescence, single concentration | shares compounds with Mdm2-MdmX inh | Mdm2-MdmX binding, luminescent assay | inhibition, % at 8 µM | actives 55% (n = 10,000); in the data active = inhibition above about 40%
Full FLuc ctr = full-length luciferase signal inhibition, confirmation, counter-screen for Mdm2/MdmX interaction inhibitor project, cell-based, single concentration, SaOS-2. shares compounds with Mdm2-MdmX inh. SaOS-2 full-length luciferase counterscreen, luminescence. inhibition, % at 8 µM. actives 77% (n = 6,200);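 active = mean inhibition at 8 µM reaching about 37%, which flags the compound as non-specific, limit read from the data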;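 also: p53-null SaOS-2 cells with luciferase driven by a doxycycline-inducible promoter; compound on cells about two nights before reading with doxycycline added after day one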
* hit, by the source's call; ? = inconclusive; · = no result shown. Rows were chosen to be rich in hits. Some 4.1% of all compounds tested hit in one or more screens of this group.

SMILES | CSC inhib | aSyn UTR inh | A1 inh | Beta cell apopt | Mdm2-MdmX inh | Mdm2-MdmX conf | Full FLuc ctr
O=C(CN(c1cccc([N+](=O)[O-])c1)S(=O)(=O)c1ccccc1)NCc1cccnc1 | -5 | -17 | 1 | 2 | -3 | · | ·
CC(C)=CCc1cc([C@@H]2COc3c(ccc4c3C=CC(C)(C)O4)C2)c(O)cc1O | -5 | 17 | 1 | 15 | 64* | -7 | ·
Cc1ccc(NC(=O)c2ccccc2NS(=O)(=O)c2ccc(Cl)s2)cc1S(=O)(=O)N1CCOCC1 | · | 23 | 0 | · | 66* | 45* | 52*
Cc1ccc(NC(=O)c2ccc([N+](=O)[O-])s2)cc1S(=O)(=O)N1CCOCC1 | 25 | · | 0 | -8 | 65* | 25 | ·
COc1ccccc1C/C(N)=N/OC(=O)c1ccc(C)c([N+](=O)[O-])c1 | -8 | -2 | -1 | -2 | 2 | · | ·
COc1cc(C(=O)N2CCN(c3cccc(C)c3C)CC2)cc(OC)c1OC | 61 | ? | 2 | 23 | 35 | · | ·
O=[N+]([O-])/C=C/c1c(OCc2ccccc2)ccc2ccccc12 | -9 | -5 | 1 | 115* | 95* | 100* | 50*
N/C(=N\OC(=O)c1cccc2ccccc12)c1cccnc1 | -7 | -184 | -1 | 1 | 48 | · | ·
Cc1ccc(N(CC(=O)NCC2CCCO2)C(=O)CCC(=O)Nc2nccs2)cc1 (centres undefined) | 5 | 7 | 0 | -5 | -3 | · | ·
CCOC(=O)/C(C#N)=C\c1cc(C)n(-c2ccccc2)c1C | -3 | -52 | 0 | -4 | 56* | 79* | 155*
CCC(C)Sc1cc(-c2nc3cc(C)ccn3c2NC2CCCCC2)ccc1OC (centres undefined) | · | · | · | · | 84* | -12 | ·
O=C(CSc1nc(=O)n(CCN2CCOCC2)c2c1CCCC2)Nc1ccc(F)cc1F | -9 | -15 | ? | -2 | 7 | · | ·
CNC(=O)c1nnsc1S(=O)(=O)c1ccc(Cl)cc1 | · | -26 | · | · | 96* | 100* | 51*
Cc1cc(OCC(=O)Nc2ccc(CN3CCOCC3)cc2)c2c(C)c(C)c(=O)oc2c1 | -3 | -51 | 0 | -1 | 58* | 24 | ·
CCCCCCCCCC(=O)N[C@@H]1c2cc(OC)c(OC)cc2C[C@H]1OCc1ccccc1 | · | · | · | · | 89* | 69* | 36
Cc1ccc2cc(CN(CC3CCCO3)C(=O)NC3CCCCC3)c(=O)[nH]c2c1C (centres undefined) | -4 | 37 | 1 | -3 | 3 | · | ·
c1ccc(-c2nc3nc4ccccc4nc3n2Cc2ccco2)cc1 | 8 | -106 | 0 | 6 | -37 | · | ·
COc1ccc(C(=O)OCC(=O)Nc2ccc([N+](=O)[O-])cc2OC)c(O)c1 | 3 | 10 | 0 | 9 | 84* | 8 | ·
CCc1ccccc1NC(=O)CN1CCN(C(=O)CCC(=O)N2CCC(c3ccccc3)=N2)CC1 | -10 | · | -1 | 3 | 25 | · | ·
C#CCOCCOCCOCCNc1nc(N2CCN(C(=O)CCCCCCCCCCNC(=O)[C@H](CCCCN)n3cc(CCCC(=O)O)nn3)CC2)nc(N2CCN(C(=O)CCCCCCCCCCNC(=O)[C@H](CCCN=C(N)N)n3cc(C[C@@H](C)CC)nn3)CC2)n1 | -19 | -132 | ? | 11 | 6 | · | ·
COc1ccc(N(C)S(=O)(=O)c2cccc(C(=O)Nc3nc4ccccc4[nH]3)c2)cc1 | 10 | 6 | 0 | 26 | 29 | · | ·
COc1cccc(/C=N/Nc2ncnc(Cl)c2N)c1O | 157* | 89* | -4 | 127* | 100* | 83* | 31
CCOc1ccc(-c2nnc(SCC(=O)Nc3ccc4c(c3)c3ccccc3n4CC)n2N)cc1 | 52 | 84* | 2 | 71 | 71* | 71* | 23
COc1cc(/C=C(/C(=O)c2cccs2)c2nc3ccccc3[nH]2)cc(OC)c1O | 77* | -224 | -1 | 23 | 91* | 91* | 62*
CCOc1ccc(NC(=O)CC2C(=O)N(c3ccc(OC)c(Cl)c3)C(=S)N2C2CC2)cc1 (centres undefined) | 2 | -6 | 1 | -5 | 10 | · | ·
CC(C)C[C@H](NC(=O)c1nc[nH]c1C(=O)N[C@@H](CC(C)C)C(=O)OCc1ccccc1)C(=O)OCc1ccccc1 | 26 | 15 | 0 | 0 | 58* | 0 | ·
